Laboratory results as given in PubChem BioAssay (NCATS).
Records with an inconclusive call do not appear. Active and inactive are the calls of the source. Calls follow the shape of the dose curve; as a rule, active = well fitted curve in the direction sought with a large enough effect; inconclusive = small, poorly fitted or top-dose-only effect, or effect the other way, or another doubt; inactive = no such curve, though single readings can be large or run the other way. Peptide text beside a SMILES is read from it. * marks the point of attachment. Octanoyl = CCCCCCCC(=O)*

assay: DH5-alpha competent E. coli microbial cell viability qHTS against the NCATS CANVASS Library (AID 1347377); details: BacTiter-Glo ATP luminescence, overnight; series mostly up to 46.1 µM; viability signal change, negative = cytotoxic: at the top concentration; as to viability signal change, negative = cytotoxic: 0% is about no effect
From the text: Natural products and their derivatives continue to be wellsprings of nascent therapeutic potential. However, many laboratories have limited resources for biological evaluation, leaving their previously isolated or synthesized compounds largely or completely untested. To address this issue, the Canvass library of natural products was assembled (https://tripod.nih.gov/canvass), in collaboration with academic and industry researchers, for quantitative high-throughput screening (qHTS) across a diverse set of cell-based and biochemical assays. The pure (>85% purity by liquid chromatography/mass spectrometry [LC/MS]) Canvass library of 346 natural products were submitted by 45 academic laboratories and companies around the world. We collected pure natural products to circumvent deconvolution and structure elucidation due to time and resource limitations. The library was formatted into 1536-well plates and evaluated in 50 qHTS (in an 11-pnt concentration series) bioassays with broad scope of disease-relevant mechanisms. The resulting data set from 50 different assays was then systematically analyzed to identify overall trends and specific natural products with interesting biological activities. Reported herein are the results of each individual qHTS and their corresponding assay protocol. The BacTiter-Glo microbial cell viability assay is a homogeneous method for determining the number of viable bacterial cells in culture based on quantitation of the ATP present. ATP is an indicator of metabolically active cells. The homogeneous assay procedure involves adding a single reagent (BacTiter-GloTM Reagent) directly to bacterial cells in medium and measuring luminescence. National Center for Advancing Translational Sciences (NCATS), Rockville, MD National Institute of Health (NIH), Bethesda, Maryland
DH5-alpha competent E.coli cytotoxicity protocol: 1. In a 1536 well, tissue culture treated white solid bottom plates (Greiner Bio-One North America), 5 uL of DH5-alpha competent E. coli suspension (0.9 OD culture diluted 0.2 OD) was dispensed into columns 1, 2, and 5-48 using the Multidrop Combi dispenser (Thermo Fisher Scientific). 2. Controls and compounds were pin transferred (~23 nL volume) to the assay plates via Wako Pin-tool (Wako Automation, Richmond VA) equipped with a 1536 pin head. The compounds were transferred to columns 5-48 resulting in a final concentration ranging from 0.17nM to 92uM. Daunomycin was used as a control in various concentrations (1mM working concentration; 1:2 dilution; 16 points; n=2; column 2, rows) for a final concentration range of 0.2 nM to 9.2 uM. 3. The assay plates were incubated overnight at 37C, 5% CO2, 95% humidity. 4. 2.5 uL of BacTiterGlo solution (Promega) was then added to the assay plates (column 1-48, rows 1-32). The assay plates were incubated at room temperature for 20 min. 5. Luminescence signal was acquired via the ViewLux plate reader using a clear emission filter, 2 second exposure and 2x binning settings.

Row | SMILES | viability signal change, negative = cytotoxic | outcome
1 | C=C1C[C@@]23C=CC(=O)[C@@](C)(CCC(=O)Nc4c(O)ccc(C(=O)O)c4O)C2C[C@@H]1C(O)C3 (stereo not given in full) | 15.6% (inactive) | 
2 | C[C@@H]1O[C@H](c2c(O)cc(O)c3c(=O)cc(-c4ccc(O)cc4)oc23)[C@H](O)[C@H](O)[C@H]1O | 13.1% (inactive) | 
3 | Oc1ccc(C2c3c(O)cc(O)cc3[C@@H]3C(c4ccc(O)cc4)c4c(O)cc(O)cc4[C@H]23)cc1 (stereo not given in full) | 0.348% (inactive) | 
4 | C=C(C)C(=O)O[C@H]1C[C@H](C)[C@@H](OC(C)=O)CC[C@@]2(C)O[C@@H]2[C@H]2OC(=O)C(COC(C)=O)=C12 | 13.2% (inactive) | 
5 | CC(=O)O[C@H]1CC[C@@]2(C)C(CC[C@]3(C)C2CC=C2C4CC(C)(C)CC[C@]4(C)CC[C@]23C)C1(C)C (stereo not given in full) | 7.23% (inactive) | 
6 | CC(O)/C=C/C1(O)C(C)(C)CC(O)CC1(C)O (stereo not given) |  | inactive
7 | C[C@@H](CCC[C@]1(C)C(=O)C=C[C@]23C[C@H]4C[C@H](O[C@@]4(C)C2)C31)C(=O)N[C@@H](CO)C(=O)O (stereo not given in full) |  | inactive
8 | CC12C[C@]3(O)O[C@@H](O1)[C@]1(COC(=O)c4ccccc4)[C@@H]3CC21OC1OC(CO)C(O)C(O)C1O (stereo not given in full) | 3.93% (inactive) | 
9 | C/C(=C\[C@H](C)C(=O)CCCC1CC(=O)NC(=O)C1)[C@@H]1OC(=O)/C=C/CC/C=C/C[C@@H](O)[C@@H]1C | 12.4% (inactive) | 
10 | CC(C)(Br)[C@@H](Cl)C[C@H](Br)[C@](C)(Cl)/C=C/Br | 12.8% (inactive) | 
11 | CC1=CC2=C[C@H](C)C[C@@]23OC(=C(C)C3=O)CC(C)(C)/C=C/C1=O | 8.91% (inactive) | 
12 | CCC1=C2CCCN3C(=O)O[C@H]([C@H]1OC(C)=O)[C@H]23 | 7.1% (inactive) | 
13 | O=C(O)[C@@]12CO[C@@]3(O)C4CCN(CC[C@H]31)[C@H]4c1c2[nH]c2ccccc12 | 13.4% (inactive) | 
14 | COc1ccc(CCCc2cc(O)c(OC)c(O)c2)c(O)c1O | 12.2% (inactive) | 
15 | O=C1CC(c2cc(O)cc(O)c2)Oc2cc(O)ccc21 (stereo not given) |  | inactive
16 | O=C(O)Cc1c[nH]c2ccccc12 |  | inactive
17 | CCCCCCCC(=O)N[C@@H](CC(C)C)C(=O)N[C@H](C=O)CCC(=O)O (Octanoyl-Leu-Glu-aldehyde) | 9.05% (inactive) | 
18 | COC1C(O)C(OC(N)=O)C(Oc2ccc3c(O)c(NC(=O)c4ccc(O)c(CC=C(C)C)c4)c(=O)oc3c2C)OC1(C)C (stereo not given) |  | inactive
19 | C=C1[C@H]2CC[C@@]3(C=CC(=O)[C@@](C)(CCC(=O)Nc4c(O)ccc(C(=O)O)c4O)C3C2)[C@H]1O (stereo not given in full) | 24.2% (inactive) | 
20 | O=c1cc(-c2ccc(O)c(O[C@@H]3O[C@H](CO)[C@@H](O)[C@H](O)[C@H]3O)c2)oc2cc(O[C@@H]3O[C@H](CO)[C@@H](O)[C@H](O)[C@H]3O)cc(O)c12 | 13.7% (inactive) | 

Row | SMILES | viability signal change, negative = cytotoxic | outcome
21 | C/C1=C\CC(=O)/C=C/C=C\c2csc(n2)[C@@H](C)NC(=O)C[C@@](S)([C@@H](C)C(=O)O)CC1 | 12.7% (inactive) | 
22 | C=C1C[C@@]23C=CC(=O)[C@@](C)(CCC(=O)Nc4c(O)ccc(C(=O)O)c4O)C2C[C@@H]1CC3O (stereo not given in full) |  | inactive
23 | CC(=O)[C@@H]1[C@@H](O)C[C@H]2[C@]3(C)CC[C@H]4C(C)(C)CCC[C@]4(CO)[C@H]3C[C@H]3OC(=O)[C@@H]1[C@@]32C | 4.01% (inactive) | 
24 | CO[C@@H]1[C@H](O)[C@@H](C)O[C@@H](OC[C@@H]2C(C)OC(=O)/C=C/[C@H](C)C(O[C@@H]3O[C@H](C)CC4(OC(=O)O[C@@H]4C)C3O)[C@@H](C)CC(C)C(=O)CC[C@H]3OC23)[C@@H]1OC (stereo not given in full) | 20.4% (inactive) | 
25 | O=Cc1ccc2n1C[C@@]1(OC2)O[C@H](CO)[C@@H](O)[C@@H]1O | 4.37% (inactive) | 
26 | COc1cc(/C=C/C(=O)O)ccc1O | 8.16% (inactive) | 
27 | C[C@@H]1C(=O)[C@]23CC[C@H]1C[C@]21O[C@H]2C(C)(C)C=CC(=O)[C@@]23COC1=O | 6.35% (inactive) | 
28 | CCCCCCCCCCCCCCCC(=O)OC/C=C(\C)CCCC(C)CC(C)C(C)C (stereo not given) |  | inactive
29 | COc1ccc(/C=C2\COc3cc(O)ccc3C2=O)cc1 | -1.45% (inactive) | 
30 | C=CC(C)(C)C(=O)[C@@H](C)[C@@H]1CC[C@](C)(C=C)O1 | 4.13% (inactive) | 
31 | C=C1/C=C\C(CCC)=C\c2csc(n2)C(C)NC(=O)C[C@@]2(CC(=O)O)CCC(=C)[C@H](C1)S2 (stereo not given in full) | 7.48% (inactive) | 
32 | C=C[C@]1(C)CC[C@@H]([C@H](C)C(=O)OCC)O1 | 15.2% [at 27.5 µM] (inactive) | 
33 | C/C=C/C=C/C1(O)C2C=C3C(=O)CC45C(=O)C(O)=C(C)C(=O)C4C1C1(C(=O)C(O)=C(C)C(=O)C351)C2C (stereo not given) | 7.37% (inactive) | 
34 | CC1=CC[C@@]2(C[C@@H]1O)[C@@H](C(=O)O)CC[C@H]2C(C)C | 3.7% (inactive) | 
35 | C[C@@H]1C[C@H]2C[C@]3(CCCCN3C)[C@@H]3C[C@H]2[C@H](C1)N(C)C3 | 8.19% (inactive) | 
36 | COc1ccc([C@@H]2c3cc(OC)c(OC)cc3C(=O)[C@H](C)C2C)cc1OC (stereo not given in full) | 10.6% [at 9.19 µM] (inactive) | 
37 | COc1cc(/C=C2/C(=O)N(c3ccc(O)cc3C(=O)O)[C@H](c3ccc(O)c(OC)c3)C2C(=O)Nc2ccc(O)cc2C(=O)O)ccc1O (stereo not given in full) | 13.2% (inactive) | 
38 | C=C[C@@]1(C)CC[C@@H]([C@H](C)C(=O)/C=C/C(C)C)O1 |  | inactive
39 | O=C(O)CC1OC(=O)c2c(O)cccc21 (stereo not given) |  | inactive
40 | O=Cc1ccc2n1C[C@@]1(C[C@H](O)[C@@H](CO)O1)OC2 |  | inactive
